In general, inhibition refers to the change of the read-out against control, counted positive when it falls.
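Further: mean TRKC inhibition from the GSK PKIS kinase inhibitor set, with assays run by Nanosyn.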

Chain of NT-3 growth factor receptor (Homo sapiens) (Q16288 32-839 limits assumed): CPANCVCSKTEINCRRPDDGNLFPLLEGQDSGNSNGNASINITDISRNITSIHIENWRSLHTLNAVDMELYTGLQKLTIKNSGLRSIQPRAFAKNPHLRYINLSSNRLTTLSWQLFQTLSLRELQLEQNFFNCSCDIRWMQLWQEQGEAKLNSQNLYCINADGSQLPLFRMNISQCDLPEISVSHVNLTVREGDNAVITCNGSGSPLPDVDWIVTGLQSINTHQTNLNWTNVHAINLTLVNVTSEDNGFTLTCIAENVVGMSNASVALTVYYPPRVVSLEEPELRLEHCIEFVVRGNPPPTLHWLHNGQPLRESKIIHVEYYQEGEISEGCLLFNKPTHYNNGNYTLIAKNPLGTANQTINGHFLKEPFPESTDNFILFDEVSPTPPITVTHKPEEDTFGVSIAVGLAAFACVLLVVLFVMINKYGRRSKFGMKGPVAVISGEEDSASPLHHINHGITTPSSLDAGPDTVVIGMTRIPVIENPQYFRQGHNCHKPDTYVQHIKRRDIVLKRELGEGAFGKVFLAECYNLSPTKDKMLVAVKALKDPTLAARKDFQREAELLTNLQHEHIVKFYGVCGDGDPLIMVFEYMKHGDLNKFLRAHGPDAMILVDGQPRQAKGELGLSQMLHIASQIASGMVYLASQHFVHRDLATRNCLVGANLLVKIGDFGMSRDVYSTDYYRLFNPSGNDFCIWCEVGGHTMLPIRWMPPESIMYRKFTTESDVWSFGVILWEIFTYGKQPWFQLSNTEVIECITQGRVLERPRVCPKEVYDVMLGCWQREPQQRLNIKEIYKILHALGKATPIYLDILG

The assay addresses NT-3 growth factor receptor (Homo sapiens) (UniProt Q16288). The note with it: at 1 µM.
For the compound `CS(=O)(=O)CCNCc1ccc(-c2ccc3ncnc(Nc4ccc(OCc5cccc(F)c5)c(C(F)(F)F)c4)c3c2)o1`, the inhibition worked out at 3.16%.

In the case of `Fc1cccc(COc2ccc(Nc3ncnc4sc(-c5cccs5)cc34)cc2Cl)c1`, the inhibition is 1.03%.

Consider `CC1=C(C(=O)Nc2ccc3[nH]ncc3c2)C(c2ccc3ccccc3c2)CC(=O)N1` (stereo not drawn), for which the inhibition came out at 5.78%.

For the compound `CS(=O)(=O)CCNCc1ccc(-c2ccc3ncnc(Nc4ccc(OCc5ccccc5)c(Cl)c4)c3c2)o1`, the inhibition is 2.17%.

`Cc1cc(O)cc(C)c1/C=C/c1cncc(-c2nn[nH]n2)c1`: the inhibition was 8.05%.

Turning to `O=C1Nc2ccc(C(=O)c3ccco3)cc2C1=Cc1cc(Cl)c(O)c(Cl)c1`, the inhibition stood at 47.1%.

In the case of `COc1cc(C)c(NC(=O)CN(C)C)cc1Nc1nc(Nc2cccc(F)c2C(N)=O)c2cc[nH]c2n1`, the inhibition is 4.14%.

`NC(=O)c1ccc(-c2nc(-c3ccccn3)c(-c3ccc4c(c3)OCO4)[nH]2)cc1`: the inhibition was determined as 1.77%.

In the case of `CCn1c(-c2nonc2N)nc2cnc(Oc3cccc(NC(=O)c4ccc(OCCN5CCOCC5)cc4)c3)cc21`, the inhibition was 2.49%.

Regarding `COc1cc2ncn(-c3cc(O[C@H](C)c4ccccc4Cl)c(C(N)=O)s3)c2cc1OC`, the inhibition worked out at 62.6%.

Turning to `Cc1ccc(C(=O)NC2CCCCC2)cc1-c1ccc(C(=O)NCC2CC2)cc1`, the inhibition is -0.57%.

Take `CCn1c(-c2nonc2N)nc2c(C#CC(C)(C)O)nc(CN3CCCC3)cc21`: the inhibition is -2.34%.

For `Cc1nn(C)c2cc(N(C)c3ccnc(Nc4cccc(S(N)(=O)=O)c4)n3)ccc12`, the inhibition was found to be 12.3%.

Take `COc1cc2ncn(-c3cc(OCc4ccccc4Cl)c(C(N)=O)s3)c2cc1OC`: the inhibition was found to be 20.4%.

In the case of `COc1ccc2cc(-c3c(-c4ccncc4)nc(-c4ccc([S+](C)[O-])cc4)n3C)ccc2c1` (stereo not drawn), the inhibition was 1.86%.

Turning to `COc1ccc(-c2ccncc2)cc1C(N)=O`, the inhibition amounted to 4.79%.

As for `CCc1cccc(NC(=O)Nc2ccc(Oc3ccc4nc(NC(=O)OC)[nH]c4c3)cc2)c1`, the inhibition was 30.3%.

On to `O=C1NC(=O)C(c2ccc(Cl)cc2)=C1Nc1ccc(Cl)c(C(=O)O)c1`, for which the inhibition was -0.55%.

`CCn1c(-c2nonc2N)nc2cncc(C(=O)N3CCNCC3)c21`: the inhibition stood at 4.33%.

On to `CN(C)c1cc2c(Nc3ccc4nc(Cc5ccccc5)[nH]c4c3)ncnc2cn1`, for which the inhibition came to 4.24%.

Turning to `Nc1nc(-c2ccc3c(c2)C(=Cc2cc(Br)c(O)c(Br)c2)C(=O)N3)cs1`, the inhibition was found to be 16.6%.

Take `Nc1nc(-c2ccccn2)c(-c2ccc3ncccc3n2)s1`: the inhibition is 4.07%.

On to `Nc1ncnc2occ(-c3ccc(NC(=O)Nc4cc(C(F)(F)F)cc(C(F)(F)F)c4)cc3)c12`, for which the inhibition is 87.4%.

For `NS(=O)(=O)c1cccc(-c2ccc3c(NC(=O)C4CC4)n[nH]c3c2)c1`, the inhibition turned out to be 3.65%.

For the compound `CCN1CCC(CC(=O)Nc2n[nH]c3nc(-c4cccs4)c(Br)cc23)CC1`, the inhibition is 0.26%.

For `Cc1cccc(-c2n[nH]cc2-c2ccc3ncccc3n2)n1`, the inhibition is -0.92%.

As to `COC(=O)Nc1nc2cc(Oc3cccc(NC(=O)Nc4cc(C(F)(F)F)ccc4F)c3)ccc2[nH]1`, the inhibition is 5.81%.

As to `CNC(=O)c1cncc(/C=C/c2c(Cl)cccc2Cl)c1`, the inhibition turned out to be 2.7%.

As for `Cc1nnc(-c2ccc(C)c(-c3ccc(C(=O)Nc4cccc(C#N)c4)cc3)c2)o1`, the inhibition amounted to 3.49%.

In the case of `CC(=O)Nc1cccc(C#Cc2cncnc2Nc2ccc(OCc3cccc(F)c3)c(Cl)c2)n1`, the inhibition was 4.04%.

As to `O=C1NC(=O)C(c2cccc(Cl)c2)=C1Nc1ccc(O)c(Cl)c1`, the inhibition was found to be 1.68%.

Turning to `CC(C)=Cc1cccc2c1/C(=N/Nc1ccc(S(N)(=O)=O)cc1)C(=O)N2`, the inhibition is 77.2%.

For the compound `COc1cc2ncn(-c3cc(OCc4ccccc4C(F)(F)F)c(C(N)=O)s3)c2cc1OC`, the inhibition was 10.4%.

For the origin of these results see ChEMBL document CHEMBL1961873, “Compounds: GSK PKIS; Assays: Nanosyn kinase panel” (2012).
